Data taken from PubChem BioAssay (NCI).
Several values for one entry are separate records, joined by “and”; a condition that tells them apart may be missing. Equal entries are not always repeated. The panel holds about 79,000 compounds, 15% with a hit somewhere; the sample as a whole holds those more often. Cut-off read from the data, not from the text of the source: active = growth inhibition above about 70%; inactive = the rest.

Columns and labels:
[1] = NCI Yeast Anticancer Drug Screen. Data for the rad50 strain (AID 155);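 note: 0% = growth of vehicle-only cultures of the same strain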; conditions: S. cerevisiae rad50 strain growth inhibition, hits give high values; at 50.0 µM unless noted
Summary of the method: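 A DNA repair-deficient yeast mutant serves as the test organism; compound-induced growth inhibition is calculated against vehicle-treated cells.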

[2] = NCI Yeast Anticancer Drug Screen. Data for the mec2-1 strain (AID 157); conditions: S. cerevisiae mec2-1 strain, hits give high values; at 50.0 µM unless noted
Summary of the method: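 Cells of the genetically defined mec2-1 yeast strain are incubated with test compound. Inhibition of growth is calculated against vehicle-treated controls.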

[3] = NCI Yeast Anticancer Drug Screen. Data for the sgs1 mgt1 strain (AID 161);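 note: 0% = growth of cultures given vehicle only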; conditions: S. cerevisiae sgs1 mgt1 strain, hits give high values; at 50.0 µM unless noted
Summary of the method: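 Mutant yeast exposed to compound; growth scored against vehicle-only wells.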

[4] = NCI Yeast Anticancer Drug Screen. Data for the cln2 rad14 strain (AID 165);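 note: 0% = growth equal to vehicle treated cultures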; conditions: S. cerevisiae cln2 rad14 strain, hits give high values; at 50.0 µM unless noted
Summary of the method: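 The screen exposed genetically defined yeast (cln2 rad14) to test compounds and scored growth inhibition relative to vehicle-treated controls.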

[5] = NCI Yeast Anticancer Drug Screen. Data for the bub3 strain (AID 167); conditions: S. cerevisiae bub3 mutant strain, hits give high values; at 50.0 µM unless noted
Summary of the method: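 Inhibition values come from growth of compound-treated mutant yeast normalised to vehicle-treated controls.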

[6] = NCI Yeast Anticancer Drug Screen. Data for the mlh1 rad18 strain (AID 175); conditions: S. cerevisiae mlh1 rad18 strain growth inhibition, hits give high values; at 50.0 µM unless noted
Summary of the method: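 Compound-treated yeast growth, normalised to vehicle controls. Strain bears defined DNA repair mutations.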

Measured: growth inhibition

CC(C)N(CCO)CC(O)Cn1cnc2ncnc(N)c21 (stereo not given)
inactive: [1] 2.15% | [2] -10.8% | [3] -24.9% | [4] 6.7% | [5] -28.4% | [6] 4.45%

[O-]c1nn(-c2ccccc2)n[n+]1-c1ccccc1
inactive: [1] -2.4% | [2] -12.4% | [3] -0.55% | [4] -25% | [5] -10.8% | [6] -10%

c1ccc(C(=NN=C(c2ccccc2)c2ccccc2)c2ccccc2)cc1
inactive: [1] 17.9% | [2] 23.9% | [3] 8.4% | [4] 30.5% | [5] 1.25% | [6] 6.25%

CC1(C)OCC(N)[C@@H](O)CO1 (stereo not given in full)
inactive: [1] 5% | [2] 12.9% | [3] 13.3% | [4] -26.2% | [5] 3.5% | [6] -0.65%

Nc1nc(N)c2[nH]cnc2n1
inactive: [1] 0.6% and 18.9% | [2] -1.5% and -3.95% | [3] 3.65% and -1.85% | [4] 10.7% and -30.4% | [5] 0.6% and -16.6% | [6] -43.9% and 1.2%

CSc1ncn(C)c1C(N)=O
inactive: [1] 0.1% | [2] 4.25% | [3] 1.5% | [4] -5.2% | [5] -3.25% | [6] 11.2%

O=C(O)CCCn1nnc2c(=O)[nH][nH]c(=O)c21
inactive: [1] 7.3% | [2] 5.65% | [3] 4.4% | [4] -7.75% | [5] -0.25% | [6] 11.6%

Nc1ncnc2c1ncn2C1OC(CO)C(NC(=O)C(N)Cc2ccccc2)C1O (stereo not given)
inactive: [1] 7.2% | [2] -4.7% | [3] -2.8% | [4] -32.3% | [5] 2.15% | [6] -9.5%

C=CCN(N=O)C(=O)N(CCCCC(NC(C)=O)C(=O)NCc1ccccc1)Cc1ccccc1 (stereo not given)
inactive: [1] -0.95% | [2] -13.1% | [3] -21.4% | [4] -26.5% | [5] -22.3% | [6] -17.1%

COC(=O)[C@]1(C)CCCC2(C)C1CC[C@H]1C=C(C)[C@H]3CCC12C3 (stereo not given in full)
inactive: [1] 14% | [2] 12.2% | [3] -25.1% | [4] 6.7% | [5] -1.25% | [6] 15.7%

Nc1ccccc1NC(=O)C(F)(F)C(F)(F)C(F)(F)C(=O)Nc1ccccc1N
inactive: [1] 3.15% | [2] -6.25% | [3] -14.6% | [4] -12.3% | [5] 28.6% | [6] -16.6%

O=C(CC(=O)Nc1ccccc1Cl)NNC(c1cc(N=Nc2ccc(Br)cc2)ccc1O)P(O)O (stereo not given)
inactive: [1] 1.8% | [2] 0.3% | [3] 16.6% | [4] 13.4% | [5] -8.25% | [6] -2.35%

C[N+]1(CCC(=O)c2ccccc2)CCOCC1
inactive: [1] 42% | [2] 9.85% | [3] 28.4% | [4] 20.8% | [5] 13.5% | [6] 19.9%

COC(=O)c1ccccc1NC(=O)Cc1ccccc1
inactive: [1] -0.5% | [2] -27.1% | [3] 15.9% | [4] -5.65% | [5] 37.2% | [6] -15.7%

C1CCC2=NCCCN2CC1
inactive: [1] -13.8% | [2] -23% | [3] 10.6% | [4] -4.8% | [5] 11.8% | [6] -1%

Cn1c2ccccc2c2c3c(ccc21)C(=O)N(c1ccccc1)C3=O
inactive: [1] 11.7% | [2] -4.7% | [3] 12.9% | [4] -3.5% | [5] 12.4% | [6] 2.95%

CCN(CCOC)C(C)=O
inactive: [1] 2.15% | [2] 2.25% | [3] 17.6% | [4] -1.75% | [5] -0.45% | [6] -3.05%

NC(N)=N/N=C(/c1ccccc1)c1ccc(O)cc1O
inactive: [1] 20.2% | [2] -15.7% | [3] -8.5% | [4] 9.7% | [5] -48.6% | [6] 14.5%

C=C1C(=O)OCC1C(=O)OCC (stereo not given)
inactive: [1] 9.35% | [2] 7.7% | [3] -0.35% | [4] 3.35% | [5] -24.8% | [6] 14.2%

ClC(=Nc1cccc2ccccc12)N(c1ccccc1)c1ccccc1
inactive: [1] -8.45% | [2] 7.45% | [3] -9.3% | [4] 3.8% | [5] 7.15% | [6] -4.05%

O=S(=O)(N/N=C/c1cccc(Cl)c1Cl)c1ccccc1
inactive: [1] 9.3% | [2] 3% | [3] 4.4% | [4] -37.6% | [5] 3.5% | [6] 21.5%

CN(C)CCOC(=O)C1C2CC3OC(=O)C1C3C2 (stereo not given)
inactive: [1] -2.4% | [2] -13.6% | [3] 17.5% | [4] -5% | [5] 7.25% | [6] -19.4%

c1cc2c(cc1CSCc1c(CSCc3ccc4c(c3)OCO4)c(CSCc3ccc4c(c3)OCO4)c(CSCc3ccc4c(c3)OCO4)c(CSCc3ccc4c(c3)OCO4)c1CSCc1ccc3c(c1)OCO3)OCO2
inactive: [1] -0.95% | [2] -8.65% | [3] -1.4% | [4] -39% | [5] 2.55% | [6] 9.3%

Cc1ccc(OCC2OC(n3cnc4c(Cl)ncnc43)CC2Oc2ccc(C)cc2)cc1 (stereo not given)
inactive: [1] -1.2% and 20.8% | [2] -10.2% and 3.5% | [3] 0.05% and 45% | [4] -6.6% and 15.3% | [5] -5.6% and 34% | [6] -32.6% and -25.1%

COc1cc(C2c3cc4c(cc3OC3(O)CCCC23)OCO4)cc(OC)c1OC (stereo not given)
inactive: [1] -0.85% | [2] 3.55% | [3] 2.45% | [4] -25.1% | [5] 3.15% | [6] -2.25%

O=C1CSC(c2ccccc2Cl)N1N1C(=O)CSC1c1ccccc1Cl (stereo not given)
inactive: [1] 32.4% | [2] 19.2% | [3] 28.1% | [4] 27.5% | [5] 24.3% | [6] 28.1%

Cc1cc(C)nc(NS(=O)(=O)c2ccc(NC(=O)c3cccc4c(Nc5ccc(S(=O)(=O)Nc6nc(C)cc(C)n6)cc5)c5ccc(Cl)cc5nc34)cc2)n1
inactive: [1] 27.4% | [2] 35.7% | [3] 24.3% | [4] 33% | [5] 19.6% | [6] 30.7%

CC(=O)OCC(C)(O)C#N (stereo not given)
inactive: [1] -19.8% | [2] -0.2% | [3] 11.3% | [4] 4.05% | [5] -5.35% | [6] -22.6%

COc1cc2c(cc1OC)C(C(N)=O)NCC2 (stereo not given)
inactive: [1] 10.2% | [2] -35.8% | [3] 25.6% | [4] 12.2% | [5] -7% | [6] 17.6%

CC1/C(=N\O)CC2C3(C)CCC2(C(C)C(=O)O)C(=O)C13 (stereo not given)
inactive: [1] 4.75% | [2] 9.1% | [3] 2.2% | [4] 8.55% | [5] 8.9% | [6] 20.6%

O=c1[nH]c2cc(Cl)ccc2nc1/C(=N\O)C(O)c1ccc([N+](=O)[O-])cc1 (stereo not given)
inactive: [1] 8% | [2] 14.2% | [3] -21.2% | [4] -24.6% | [5] -17.2% | [6] -5%

Cc1cc(N(CCC#N)CCC#N)ccc1N=Nc1ccc(S(N)(=O)=O)cc1
inactive: [1] -39.6% | [2] -9.45% | [3] -12.4% | [4] 3.65% | [5] 0.55% | [6] 0.8%

CC(=O)OC(C#N)c1ccco1 (stereo not given)
inactive: [1] -11.4% | [2] -49.1% | [3] -25.2% | [4] 5.8% | [5] -38.2% | [6] -7.85%

CC(=O)N1CCC(/C(C)=N/O)CC1
inactive: [1] 4.9% | [2] -10.1% | [3] -12.6% | [4] -33.8% | [5] -13.8% | [6] 0.45%

CC(=O)N(CCC(C)C)CCC(C)C
inactive: [1] 17.9% | [2] 2.3% | [3] 5.5% | [4] 14.3% | [5] -8.05% | [6] -11.2%
